Experimental data from PMC6792352, “Limited Chemical Structural Diversity Found to Modulate Thyroid Hormone Receptor in the Tox21 Chemical Library” (Environmental Health Perspectives, 2019).
Counter-ions that a name gives are not always drawn.

Tested on: thyroid hormone receptor (endogenous TRα and TRβ)
Parameters: species or system GH3-TRE-Luc (rat pituitary); GH3-TRE-Luc luciferase reporter, antagonist mode against 1 nM T3, loss of signal, qHTS
Conditions: read-out: Average AC50 (uM) GH3-TRE-Antag, antagonist mode, 1 nM T3, no GH3 cytotoxicity hit

SMILES	AC50
O=c1[nH]c(Cl)c(Cl)cc1Cl [3,5,6-Trichloro-2-pyridinol]	76.8 µM
CC(=O)C(Cl)C(=O)N(C)C (centres unmarked) [2-Chloro-N,N-dimethyl-3-oxobutanamide]	90.4 µM
CCO[Si](C)(CCCOCC1CO1)OCC (centres unmarked) [Diethoxy(methyl)[3-(oxiran-2-ylmethoxy)propyl]silane]	62.6 µM
CC[N+](CC)(CC)CCOc1ccc(/C=C/c2ccccc2)cc1 [Stilonium iodide]	27 µM
CN(C)[C@@H]1C(O)=C(C(N)=O)C(=O)[C@@]2(O)C(O)=C3C(=O)c4c(O)ccc(Cl)c4[C@@](C)(O)[C@H]3C[C@@H]12 [Chlortetracycline hydrochloride]	> 20 µM
Cc1nc2ccccn2c(=O)c1CCN1CCC(C(=O)c2ccc(F)cc2)CC1 [Pirenperone]	47 µM
CC(C)(C)c1ccc2c(S(=O)(=O)O)c(C(C)(C)C)ccc2c1 [Sodium dibunate]	> 50 µM
O=c1[nH]c(=O)n([C@H]2C[C@H](O)[C@@H](CO)O2)cc1C(F)(F)F [Trifluridine]	23.4 µM
CCCCCc1ccco1 [2-Pentylfuran]	61.2 µM
CNc1cc(OC)c(C(=O)N[C@@H]2CCN(Cc3ccccc3)[C@@H]2C)cc1Cl (racemic) [Nemonapride]	36.4 µM
O=C(CS)OCCOC(=O)CS [Ethane-1,2-diyl bis(sulfanylacetate)]	51.5 µM
CC(=O)Oc1ccc(C2(c3ccc(OC(C)=O)cc3)Oc3ccccc3NC2=O)cc1 [Bisoxatin acetate]	3.76 µM
CCCCNC(=O)n1c(NC(=O)OC)nc2ccccc21 [Benomyl]	8.81 µM
C=CCCCCCCCCC=O [Undec-10-enal]	75.3 µM
Cc1cccc(C(C)(C)C)c1O [2-tert-Butyl-6-methylphenol]	75.7 µM
c1ccc2sc(SN(C3CCCCC3)C3CCCCC3)nc2c1 [N,N-Dicyclohexyl-2-benzothiazolesulfenamide]	33.2 µM
C/C=C(C)/C=C/C=C(C)C [2,6-Dimethyl-2,4,6-octatriene]	> 90 µM
CCC(C)c1cc(C(C)(C)C)c(O)c(C(C)(C)C)c1 (centres unmarked) [4-(Butan-2-yl)-2,6-di-tert-butylphenol]	23.6 µM

SMILES	AC50
Nc1ccccc1N [1,2-Phenylenediamine dihydrochloride]	92.5 µM
Cc1ccc(/C=N/n2c(-c3ccccc3)csc2=S)cc1 [Fezatione]	20.5 µM
O=c1cc(-c2ccccc2)oc2ccc3ccccc3c12 [5,6-Benzoflavone]	7.88 µM
C[C@H]1O[C@@H](O[C@H]2[C@@H](O)C[C@H](O[C@H]3[C@@H](O)C[C@H](O[C@H]4CC[C@@]5(C)[C@H](CC[C@@H]6[C@@H]5C[C@@H](O)[C@]5(C)[C@@H](C7=CC(=O)OC7)CC[C@]65O)C4)O[C@@H]3C)O[C@@H]2C)C[C@H](O)[C@@H]1O [Digoxin]	> 50 µM
CCC1(C2=NCCN2)Cc2ccccc2O1 (centres unmarked) [Efaroxan]	45.2 µM
CCCCCc1ccc(N)cc1 [4-Pentylaniline]	47.1 µM
COc1cc2c(cc1N)oc1ccccc12 [2-Methoxy-3-aminodibenzofuran]	84.6 µM
CC(C)[C@@H](C)/C=C/[C@@H](C)[C@H]1CC[C@H]2/C(=C/C=C3\C[C@@H](O)CC[C@@H]3C)CCC[C@]12C [Dihydrotachysterol]	26.8 µM
C[C@]12CC[C@@H]3c4ccc(O)cc4CC[C@H]3[C@@H]1CC[C@H]2O [17alpha-Estradiol]	27 µM
Cc1c(OCC(F)(F)F)ccnc1C[S+]([O-])c1nc2ccccc2[nH]1 (centres unmarked) [Lansoprazole]	> 50 µM
c1ccc2c(c1)[nH]c1cnccc12 [Norharman]	45.1 µM
S=P(N1CC1)(N1CC1)N1CC1 [Thiotepa]	37.9 µM
OC(CN1CCC(Cc2ccc(F)cc2)CC1)c1ccc(Cl)cc1 (centres unmarked) [Eliprodil]	19.5 µM
O=C1OC(OC(=O)c2cccnc2Nc2cccc(C(F)(F)F)c2)c2ccccc21 (centres unmarked) [Talniflumate]	9.92 µM
CCCCNc1ccc(C(=O)OCCN(C)C)cc1 [Tetracaine hydrochloride]	11.2 µM
CCCCOC(=O)c1ccc(N)cc1 [Butyl 4-aminobenzoate]	21.8 µM
CCOC(=O)C1=NN(c2ccccc2)C(=O)C1 [Ethyl 5-oxo-1-phenyl-4,5-dihydro-1H-pyrazole-3-carboxylate]	47.8 µM
